Test results: PubChem BioAssay AID1006 (Sanford-Burnham Center for Chemical Genomics, 2008)
About 3,000 (1.5%) of roughly 200,000 compounds were called active.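 Rule for the calls: active = inhibition above about 50% when tested at 10 µM (limit read from the data); inactive = the rest.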 This excerpt belongs to a sample that is enriched for actives.

target: Luciferin 4-monooxygenase (Photinus pyralis) (UniProt P08659); test: firefly luciferase enzyme inhibitors, primary screen, artefact control for luciferase-based inhibitor screens, biochemical, luminescence, ATPLite (AID 1006); details: 10 min, at 10 µM, hits give high values
Sequence (P08659 whole entry, looked up): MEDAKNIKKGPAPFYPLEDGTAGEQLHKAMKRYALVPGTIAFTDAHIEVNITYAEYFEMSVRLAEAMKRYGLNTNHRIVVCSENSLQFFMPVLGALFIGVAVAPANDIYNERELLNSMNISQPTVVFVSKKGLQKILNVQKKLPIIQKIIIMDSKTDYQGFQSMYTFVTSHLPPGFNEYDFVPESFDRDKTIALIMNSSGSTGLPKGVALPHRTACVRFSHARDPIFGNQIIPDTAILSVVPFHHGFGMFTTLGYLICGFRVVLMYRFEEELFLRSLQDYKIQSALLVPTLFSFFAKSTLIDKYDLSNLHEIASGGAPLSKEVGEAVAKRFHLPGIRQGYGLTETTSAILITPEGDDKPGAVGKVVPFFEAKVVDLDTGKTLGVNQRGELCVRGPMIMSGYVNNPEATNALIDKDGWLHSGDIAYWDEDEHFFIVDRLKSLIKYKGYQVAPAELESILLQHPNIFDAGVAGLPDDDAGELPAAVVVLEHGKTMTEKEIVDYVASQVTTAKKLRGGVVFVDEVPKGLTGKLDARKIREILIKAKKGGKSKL

inhibition, inactive:
CCc1nnc(NC(=O)c2sc3nc(C)cc(COC)c3c2N)s1 -1.1%
O=C(O)/C=C/c1cn(-c2ccccc2)nc1-c1cccs1 18%
O=C(c1cc(Cl)cc(Cl)c1)N1CCC(=O)N(C(COCc2ccccc2)Cc2ccccc2)CC1 (stereo unspecified) -9.5%
O=C(Nc1ccc2c(c1)OCCO2)c1ccc(Cl)c(S(=O)(=O)N2CCCCC2)c1 0.9%
CCOc1ccc(/C=N/Nc2nncc(-c3ccccc3)n2)cc1OC 9.9%
COc1ccc(C2COC(=O)C2=N)c(NC(=O)c2ccccc2)c1 (stereo unspecified) -6.7%
Cc1cc(C(=O)N/N=C/c2ccccc2[N+](=O)[O-])c(C)o1 32.2%
CCCOC(=O)Nc1ccccc1C(N)=O -2.5%
O=C(C1CCCN1S(=O)(=O)c1ccc(Br)cc1)N1CCOCC1 (stereo unspecified) 0.6%
COc1ccccc1C(=O)NNC(=O)c1ccc(NC(=O)c2ccccc2)cc1 -1.7%
CC(=O)c1c(-c2ccccc2)c2ccccc2[nH]c1=O -6.4%
CN(c1nc2ccccc2n2c(-c3ccco3)nnc12)S(=O)(=O)c1ccccc1 -2.9%
NC(=O)Cc1nc2scc(-c3ccc(Cl)cc3)c2c(=O)[nH]1 -1.4%
O=C(C1=C[C@H](c2coc3ccccc3c2=O)C[C@H](OCc2ccc(CO)cc2)O1)N1CCN(Cc2ccccc2)CC1 -6.2%
CC(C)CNC(=O)C(=O)Nc1ccc(N(C)C)cc1 5.5%
CCOC(=O)CCCNC(=O)COC(=O)/C=C/c1ccc2c(c1)OCO2 -1.4%
CCOc1ccc(N2C(=O)CN(c3cccc4ccccc34)C2=S)cc1 -3.3%
COc1ccc(C(=O)Nc2nncs2)c(OC)c1 40%
Cc1noc(C)c1S(=O)(=O)N(C)Cc1ccccc1 -6.5%
NC(=NC(=O)c1ccccc1)N1CCOCC1 0.1%
COc1ccc(C(=O)OCC(=O)NC(=O)CCSc2ccccc2)cc1 -0.8%
CCC(=O)NC(=Nc1nc2ccccc2s1)NC(=O)CC 11.6%
Nc1ccc(-c2nnc(-c3ccc(-c4ccccc4)cc3)o2)cc1 3.7%
COc1cc(CN2CCNC(=O)C2CC(=O)NCCc2ncccc2C)cc(OC)c1 (stereo unspecified) -1.3%
Cc1cc(=O)oc(C)c1C(=O)N1CCCCC1 -6.7%
Cc1ccc(/C=C/C(=O)Nc2cc(S(=O)(=O)N3CCCCCC3)ccc2OCC(F)(F)F)o1 -5.3%
O=C(CCC(=O)N1CCCC1)Nc1ccc([N+](=O)[O-])cc1 -1.6%
COc1ccc(NC(=O)c2ccc(C#CC(C)(C)O)cc2)cc1 5.6%
CC1(C)C2CC=C(/C=N/NC(=O)C3CC3)C1C2 (stereo unspecified) -0.4%
Cc1occc1C(=O)Nc1nnc(C2CCCCC2)s1 -4%
O=C(/C=C\c1cn(-c2ccccc2)nc1-c1cccs1)N1CCOCC1 35.3%
N/C(=N\OC(=O)Cc1ccc([N+](=O)[O-])cc1)c1ccccn1 9.6%
c1ccc(-c2cn3cccnc3n2)cc1 2.6%
COc1ccc(-c2csc(-c3cccs3)n2)cc1OC 19.9%
COc1c(Cl)cc(C(=O)Nc2ccc(Cl)cn2)cc1Cl -5.9%
CSCCC(Nc1nc2ccccc2s1)C(=O)O (stereo unspecified) -2%
CNC(=O)COc1ccc(S(=O)(=O)Nc2ccccc2)cc1 -6.9%
COc1ccc(N=Cc2c(O)[nH]c3ccccc23)cc1OC 6%
COC(=O)NNC(=O)C1CCC(C)CC1 (stereo unspecified) -4.8%
O=C(NC1CCCC1)c1ccc(Br)s1 3.5%
Cc1ccc(N2C(=O)C(CC(=O)Nc3cccc(F)c3)N(CCc3ccncc3)C2=O)cc1 (stereo unspecified) -0.5%
CC(=O)Nc1ccc(/C=N/NC(=O)c2cccs2)cc1 42.4%
CCOC(=O)C1(Cc2ccccc2C(F)(F)F)CCN(C(=O)c2cc(C)n(C)n2)CC1 -9.5%
N/C(=N\OC(=O)/C=C/c1ccccc1)c1ccc(Br)cc1 -0.5%
O=c1cc(CSc2ccc(Cl)cc2)nc(N2CCOCC2)[nH]1 -3.7%
CCCCOc1ccc(N(CC(=O)NC(C)C)C(=O)CCC(=O)Nc2ccccn2)cc1 -9.9%
O=C(Nn1cnnc1)c1ccc([N+](=O)[O-])cc1 -5.5%
N#CC1(C#N)C(C(=O)C23CC4CC(CC(C4)C2)C3)C12CCOCC2 (stereo unspecified) -9.2%
COc1ccc(NC(=O)CSc2nnc(-c3ccccc3F)n2C2CC2)cc1S(N)(=O)=O 1.6%
CCOc1ccc(C(=O)Nc2cccc(-c3ccc4nncn4n3)c2)cc1 37.7%
Cc1ccc(C(=O)Oc2coc(CSc3nnc(NC(=O)c4cccs4)s3)cc2=O)cc1C -0.1%
CCN(CCCNC(=O)CCn1c(=O)[nH]c2ccsc2c1=O)c1ccccc1 -2.6%
COc1nc(-c2ccc(Cl)cc2)ccc1-c1noc(-c2cccs2)n1 -3.8%
COc1ccc(Br)cc1C(=O)NC(=S)Nc1cc(-c2nc3ccccc3[nH]2)ccc1C 2.5%
OCCNCCOc1ccc(Cl)c(Cl)c1 0.7%
Cc1nc2ccc(NC(=S)N3CCC(C)CC3)cc2nc1C -2.6%
COc1cccc(C(=O)Nc2ccc(NC(=O)c3ccco3)cn2)c1 6.5%
COc1cc(NC(=S)NNC(=O)CC(C)C)c(OC)cc1Cl -8.4%
C=C(C)c1cccc(C(C)(C)NC(=O)NC2CCCC2)c1 -3.3%
CCCn1c(=O)c(-c2ccccc2)c(O)c2ccccc21 0.1%
O=C(Nc1ccc2nccnc2c1)c1ccco1 13%
CCOc1ccc2nc(N3CCCN(C(=O)Nc4ccccc4C)CC3)c(C#N)cc2c1 -2%
O=C(CCN1CCN(C/C=C/c2ccccc2)CC1)Nc1cccc(F)c1 -5.5%
CCc1ccc(NC(=O)C(=O)N/N=C(\C)CC(=O)NCCOC)cc1 10.5%
CC(C)(c1ccccc1)c1ccc(OCCN)cc1 -11.4%
Cc1ccc2nc(COc3ccc(N(C)S(=O)(=O)c4ccccc4)cc3)cc(=O)n2c1 -4.2%
O=C(Cn1c(N2CCN(C/C=C/c3ccccc3)CC2)nc2ccccc21)c1ccccc1 -2.2%
COc1cccc(/C=N/NC(=O)c2cccc([N+](=O)[O-])c2)c1OS(=O)(=O)c1ccc(C)cc1 -9.9%
COc1ccccc1C(=O)Nn1c(-c2cccs2)nc2ccccc2c1=O -0.5%
Cc1nn(Cc2ccccc2)c(Cl)c1C(=O)OC1CCOC1=O (stereo unspecified) -3.6%
COc1ccc(-n2c(=S)[nH]c3sc4c(c3c2=O)CCc2ccccc2-4)cc1 4.5%
O=C(O)CCCCOn1ccnc1 0.6%
O=[N+]([O-])c1cc(Br)c(O)c(/C=N/Nc2nc3ccccc3s2)c1 1.1%
COc1cc(C(=O)Nc2nccs2)cc(OC)c1OC -0.7%
Cc1cccc(NC(=O)CN2C(=O)c3ccccc3C2=O)c1C -4%
Cc1ccc(N(C(=O)c2ccc(CN3CCOCC3)o2)C(C(=O)NCCC(C)C)c2cccs2)c(C)c1 (stereo unspecified) -4.1%
O=C(CCl)N(Cc1cccc([N+](=O)[O-])c1)c1cccc(Cl)c1 -6.8%
CCC(C)(C)C1CCC(=NNC(=O)c2ccc(Br)o2)CC1 (stereo unspecified) -7.3%
O=C(Cc1ccc(Cl)cc1)NCc1nc(-c2ccccc2)no1 -3.2%
CCc1ccc(Oc2nc([N+](=O)[O-])nn2C)cc1 -9.5%
O=C(NCc1ccco1)c1cccn2c(=O)c3c4c(sc3nc12)CCCC4 -5.5%
CC/C(Cc1ccccc1)=N/NC(=O)CCn1nnc2ccccc21 -3.6%
COc1ccc2nc(Nc3nc(-c4cc5ccccc5oc4=O)cs3)sc2c1 40.7%

inhibition, active:
COc1cccc(-c2nc3cc(C)ccc3o2)c1 82.8%
O=c1c2c(nc3cc(-c4cccc(Cl)c4)[nH]n13)CCCC2 74.9%
O=C(Nc1cccnc1)c1noc2c1CCCCC2 57.5%
Cc1cc(/C=C2/NC(=O)NC2=O)c(C)n1-c1cccnc1 56.5%
c1ccc2[nH]c(-c3nc4ccccc4[nH]3)nc2c1 58.7%
N/C(=N\OC(=O)c1ccc([N+](=O)[O-])cc1)c1ccccn1 91.5%
COc1ccc(-c2cc3ccc(OCc4nn[nH]n4)cc3oc2=O)cc1 81.4%
Cc1ccc(-c2cn3cc(C)ccc3n2)cc1 95.9%
COc1ccc(C(=O)/C=C/Nc2ccccn2)cc1 92.4%
CCOc1ccc(-c2ccc(SCC(=O)N3CCOCC3)nn2)cc1 84.4%
CN(c1cccc(NC(=O)Nc2ccc(Cl)cc2)c1)S(C)(=O)=O 50.6%
CCc1cc2c(=O)c(-c3ccon3)c(N)oc2cc1OC 59.4%
CC(C)(C)c1csc(NC2=NS(=O)(=O)c3ccccc32)n1 77.2%
CCOc1ccc(-c2nnc(-c3ccco3)o2)cc1 79.2%
O=C1OC(/C=C/c2ccccc2)=NC/1=C/c1ccco1 53.5%
COc1ccc(/C=C/C(=O)Nc2ccc(C34CC5CC(CC(O)(C5)C3)C4)cc2)cc1OC 57.2%
O=Cc1ccc(OCc2cn3ccccc3n2)cc1 50.3%
Cc1ccc(C(=O)Nc2ccc(C)c(S(=O)(=O)N(C)C)c2)s1 71.1%
